# Test results taken from PubChem BioAssay AID1476 (National Center for Advancing Translational Sciences (NCATS), 2009).
# About 4,500 (2.2%) of roughly 200,000 compounds were called active. Not shown: some 12% with an inconclusive outcome. The list comes from a sample in which actives are over-represented; it also holds similar structures and randomly drawn compounds. Unmarked numbers belong to inactive results. Calls come from the whole dose curve; as a rule, active = well fitted inhibition curve with a large enough effect; inconclusive = small, poorly fitted or top-dose-only effect, or effect the other way; inactive = flat fitted curve, though single readings scatter.
# Target: Cruzipain (Trypanosoma cruzi) (UniProt P25779)
# Experiment: qHTS Assay for Promiscuous and Specific Inhibitors of Cruzain (without detergent); note: nearly all actives have a fitted effect of over 40% in size;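 for max response, negative = inhibition: plate controls were enzyme without inhibitor for no effect and buffer without enzyme for full effect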
# Conditions: purified cruzain, Z-FR-AMC fluorescence, no detergent
# Method in brief: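 Detergent-free condition (0.00005% Triton X-100) in acetate buffer pH 5.5 with DTT. 1.5 nM enzyme and compound were pre-mixed 15 min, then 2 uM Z-FR-AMC substrate added; reaction progress from fluorescence change between first and third reads (60 s).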
# Potency is the fitted concentration of half-maximal effect.
# Sequence of Cruzipain (Trypanosoma cruzi) (P25779 123-467 limits assumed): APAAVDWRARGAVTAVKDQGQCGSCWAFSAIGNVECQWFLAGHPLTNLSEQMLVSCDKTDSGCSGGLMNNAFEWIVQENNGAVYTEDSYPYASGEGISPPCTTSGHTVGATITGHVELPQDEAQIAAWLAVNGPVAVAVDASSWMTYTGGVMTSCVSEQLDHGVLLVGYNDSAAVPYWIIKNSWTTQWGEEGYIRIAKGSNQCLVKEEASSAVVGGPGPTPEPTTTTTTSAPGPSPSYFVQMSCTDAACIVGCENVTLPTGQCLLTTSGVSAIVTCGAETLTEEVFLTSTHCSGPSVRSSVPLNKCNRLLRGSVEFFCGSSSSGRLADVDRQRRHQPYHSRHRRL
Structure (SMILES),"max response, negative = inhibition",Potency
Cc1ccc(Cn2c(C)c3cnn(CC(=O)NCc4ccccc4)c(=O)c3c2C)cc1,-6.45%,–
CC(=O)c1c(O)c(C)c(O)c(Cc2c(O)c3c(c(C(=O)/C=C\c4ccccc4)c2O)OC(C)(C)C=C3)c1O,23.6%,–
Cc1ccc(NC(=S)N/N=C2/CCCc3c(C)cc(C)cc32)cc1,–,31.6 µM (active)
O=C(Nc1nc2ccc(F)cc2s1)c1nc(SCc2ccccc2F)ncc1Cl,1.9%,–
COCCNC(=O)COc1ccccc1C,-9.1%,–
Cc1ccc(C2C=C(c3ccc(Cl)cc3)Nc3nc(NC(=O)CCC(=O)O)nn32)cc1 (centres undefined),-6.04%,–
O=S(=O)(c1ccc(Cl)cc1)c1nnn2c1nc(NC1CCCC1)c1sccc12,1.8%,–
Cc1ccc(Cc2nc3ccccc3nc2SCC(=O)Nc2cccc(C(F)(F)F)c2)cc1,-25%,–
COc1cccc2cc(-c3nc(Cl)c4c5c(sc4n3)CC(C)CC5)c(=O)oc12 (centres undefined),-8.92%,–
COc1ccccc1CNC(=O)NCc1noc2ccc(C)cc12,-3.84%,–
COc1ccc(C)cc1NC(=O)C(Sc1ccccc1)c1ccccc1 (centres undefined),-12.8%,–
O=C(NCc1ccco1)c1cc2sccc2n1Cc1ccc(F)cc1,-11.7%,–
O=C(NCCN1CCOCC1)[C@H](Cc1ccccc1)N1C(=O)c2ccccc2C1=O,-6.89%,–
Cc1ccc(CN2COc3cc(C)c4c(oc(=O)c5ccccc54)c3C2)cc1,-21.8%,–
O=C1/C(=C/c2ccc3c(c2)OCO3)CCC/C1=C\c1ccc2c(c1)OCO2,-11.7%,–
O=C(COc1ccc(Cl)cc1)Nc1ccccc1OCc1cc(=O)n2ccccc2n1,-0.406%,–
COc1cccc(NC(=O)c2ccc(Cn3cc([N+](=O)[O-])cn3)o2)c1,3.2%,–
CCCOC(=O)c1cc2ccccc2oc1=O,-4.88%,–
COc1ccc(OCc2cccc(C(=O)N3CCCC3)c2)cc1,22.1%,–
CCNC(=O)c1cc2n(n1)CCCN(Cc1ccc(C)cc1)C2=O,4.87%,–
O=C(Cc1ccc(-c2ccccc2)cc1)NC(c1ccccc1)c1ccccc1,–,25.1 µM (active)
COc1cc(C(CC(=O)NCCC(C)C)N2Cc3ccccc3C2=O)cc(OC)c1OC (centres undefined),2.58%,–
COC(=O)c1sccc1NC(=O)c1cc(OC)c(OC)c(OC)c1,13.7%,–

Structure (SMILES),"max response, negative = inhibition",Potency
O=C(Nc1ccc(O)c(-c2nc3ccccc3o2)c1)c1ccc(-c2cccc(Cl)c2)o1,1.11%,–
CCn1c(C(=O)Nc2cc(Cl)ccc2C)cc2sc(Cl)cc21,4.79%,–
Cc1ccc(NC(=O)NC(C)c2c(-n3cccc3)sc(C)c2C)c(C)c1 (centres undefined),-10.8%,–
O=C(COc1ccc([N+](=O)[O-])cc1)Nc1ccc(N2CCCC2)cc1,–,7.94 µM (active)
O=C(Cn1c(=O)nc(-c2ccccc2)c2cc(Cl)ccc21)NCc1ccc(Cl)cc1,-1.57%,–
O=C(NCC1CCCO1)/C(=C\c1ccco1)NC(=O)c1ccccc1 (centres undefined),-0.97%,–
Cc1ccc2nc(COc3ccccc3NC(=O)Nc3ccc(F)c(Cl)c3)cc(=O)n2c1,4.26%,–
O=C(CCCN1C(=O)/C(=C\c2ccco2)SC1=S)Nc1cccc2ccccc12,-12.6%,–
Cc1ccc(-c2csc(NC(=O)c3cccs3)n2)cc1,7.26%,–
Cc1ccc(-c2nnc(Nc3cccc(Br)c3)c3ccccc23)cc1S(=O)(=O)NCC1CCCO1 (centres undefined),-20.7%,–
COc1cccc(-c2cc(C(=O)N/N=C/c3ccc(OC)c(COC(C)=O)c3)c3ccccc3n2)c1,-16%,–
Cc1cc(C(=O)OCC(=O)Nc2nnc(C(C)C)s2)c2ccccc2n1,-3.17%,–
N#Cc1nc(N)nc(N(c2ccccc2)c2ccccc2)n1,–,1.58 µM (active)
COc1ccc(NC(=O)CSc2nc3ncccc3[nH]2)c(OC)c1,-7.09%,–
CCOC(=O)c1c(NC(=S)NC(=O)c2ccco2)sc2c1CCCC2,–,12.6 µM (active)
CCOc1cccc(C(=O)Nc2nnc(S(=O)(=O)N(C)c3ccc(C)cc3)s2)c1,-15.4%,–
CCCCN(CC)C(=O)c1c[nH]c2ccc(S(=O)(=O)Nc3cccc(OC)c3)cc2c1=O,-1.35%,–
CCn1c(C)c(C)c2cc(C(=O)N3CCN(c4cccc(C)c4C)CC3)ccc21,-25.1%,–
CN1CCN(C(CNC(=O)c2ccccc2F)c2ccc3c(c2)OCO3)CC1 (centres undefined),7.63%,–
COC(=O)c1c(-c2cccs2)csc1NC(=O)CSc1ncnc2sc(C)c(C)c12,–,6.31 µM (active)
COc1ccc(N2CCN(C3=NS(=O)(=O)C(c4cccc(Br)c4)=C3C)CC2)cc1,-1.42%,–
CCOC(=O)c1c(-c2cccc(C)c2)csc1NC(=O)c1c(-c2ccccc2)noc1C,–,7.94 µM (active)
O=C(NCCc1ccccc1)c1ccc2c(c1)N(Cc1ccc(F)cc1)C(=O)c1ccccc1S2(=O)=O,2.91%,–

Structure (SMILES),"max response, negative = inhibition",Potency
Cc1ccc(C(=O)CC2(O)C(=O)N(CCc3ccccc3)c3ccc(Br)cc32)cc1 (centres undefined),7.97%,–
Cc1ccc(Cn2cc(CCC(=O)NCc3ccc(OC(C)C)cc3)c3ccccc32)cc1,6.72%,–
CCn1c(C)nc2cc(C(=O)NNS(=O)(=O)c3ccc(C)cc3C)ccc21,9.43%,–
Cc1ccc2nc(COc3cccc(NC(=O)c4cccc(Cl)c4)c3)cc(=O)n2c1,-16.6%,–
CCOC(=O)c1cc2c(=O)n3ccccc3nc2n(Cc2ccco2)c1=NC(=O)c1ccc(F)cc1,-18.9%,–
COC(=O)c1cn(-c2ccccc2)nc1-c1cccnc1,10.9%,–
COc1ccccc1NC(=O)CN1C(=O)c2ccccc2Sc2ccc(C(=O)N3CCCC3)cc21,4.29%,–
COc1cc(NC(=O)c2nn(-c3ccc(C)cc3)c(=O)c3c2c2ccccc2n3C)cc(OC)c1OC,-21.7%,–
Cc1ccc(C(=O)NNC(=O)c2cc3cc4ccccc4nc3s2)cc1,–,15.8 µM (active)
COc1ccc(-n2c(SCC(=O)Nc3ccc(Cl)c(C)c3)nc3n[nH]c(C)c3c2=N)cc1,-5.01%,–
COc1ccc(-n2nc(C(=O)NCCc3ccc(Cl)cc3)c3c4ccccc4n(C)c3c2=O)cc1Cl,-5.4%,–
Cn1c(=O)cc(OCC(=O)N2CCN(c3ccccc3)CC2)c2ccccc21,3.14%,–
COC(=O)c1ccc(CSc2ccccc2C)o1,-6.13%,–
CCOC(=O)CSc1nnc(NC(=O)c2cccc(S(=O)(=O)N3CCCCC3)c2)s1,–,20 µM (active)
c1ccc(COc2nsnc2N2CCOCC2)cc1,-3.44%,–
Cc1ccc(N=C2NC(=O)/C(=C/C=C/c3ccco3)S2)cc1C,-3.89%,–
CCOc1ccccc1NC(=O)C1CCCN(S(=O)(=O)c2cn(C)cn2)C1 (centres undefined),-18.2%,–
CCOC(=O)c1c(NC(=O)C2CCN(S(=O)(=O)c3ccc(Cl)cc3)CC2)sc2c1CCCC2,–,15.8 µM (active)
Cc1cc(C)cc(NC(=O)CSc2nc3nccnc3c(=O)n2CCc2c[nH]c3ccccc23)c1,-2.15%,–
Oc1ccc(-c2nc3ccc(Cl)cn3c2Nc2ccc3c(c2)OCO3)cc1,-3.92%,–
Cc1ccc(/C=N/NC(=O)C2=NNC(c3ccccc3)(c3ccccc3)C2)c(O)c1,–,20 µM (active)
CC(=O)c1sc(NC(=O)c2ccc(C)cc2)nc1C,-25%,–
Cc1cccc(C(=O)OCC(=O)Nc2sc3c(c2C#N)CCC3)c1,–,25.1 µM (active)

Structure (SMILES),"max response, negative = inhibition",Potency
Cc1ccc(OCC(=O)OCc2cc(=O)n3nc(C4CC4)sc3n2)cc1C,-7.58%,–
COCCOC(=O)C1=C(C)N=c2s/c(=C\c3cccs3)c(=O)n2C1c1cccs1 (centres undefined),14.7%,–
COc1ccc(Br)cc1C1CC(=O)Nc2c1c(C)nn2-c1nc(C)cc(C)n1 (centres undefined),3.34%,–
Cc1ccccc1NC(=O)CCOc1ccccc1,-3.79%,–
FC(F)(F)c1cc(-c2cccs2)nc(NCc2ccco2)n1,-1.04%,–
C=CC(C1=CC(=O)C=CC1=O)c1ccc(O)cc1 (centres undefined),-6.77%,–
O=S(=O)(c1ccc2nc(N3CCN(c4cccc(Cl)c4)CC3)ccc2c1)N1CCCCC1,-14.3%,–
CCOc1ccccc1NC(=O)CCc1ccc(C)o1,8.1%,–
COc1ccc(CNC(=O)c2cc3c(=O)[nH]c4ccccc4c3s2)cc1,-0.0351%,–
CCN(CC)C(=O)CSc1nc2ccccc2o1,–,3.16 µM (active)
Cc1ccc(C(=O)Oc2coc(CSc3nnc(NC(=O)c4cccs4)s3)cc2=O)cc1C,–,25.1 µM (active)
CNC(=O)/C(=C\C=C\c1ccccc1)NC(=O)c1ccc([N+](=O)[O-])cc1,1.75%,–
O=C(NCc1ccccc1Cl)c1cccn1-c1nnc(N2CCCCC2)s1,-7.04%,–
CSc1ccc(CCNC(=O)C2CCN(c3nnc(-n4cccc4)s3)CC2)cc1,–,31.6 µM (active)
Cc1ccc(-n2ncc3c(=O)n(Cc4cccc(C(F)(F)F)c4)cnc32)cc1C,6.16%,–
Cc1ccc(-n2c(C)cc(/C=N\NC(=O)CC(=O)NC(C)C)c2C)cc1,-4.29%,–
CN1CCN(c2ccc(S(=O)(=O)Nc3ccccc3)cc2[N+](=O)[O-])CC1,-3.45%,–
O=C(CN1C(=O)/C(=C\c2ccccc2F)SC1=S)Nc1nc2ccccc2s1,–,7.94 µM (active)
O=C(CCc1nc(CN2CCN(S(=O)(=O)c3ccc(Br)cc3)CC2)no1)N1CCCCC1,27%,–
COCCn1c(SCC(=O)Nc2ccc3c(c2)CCC3)nc2ccccc2c1=O,7.57%,–
